Compound activity from PubChem BioAssay.
aSyn yeast inh: rescues yeast growth from alpha-synuclein toxicity; Yeast expressing alpha-synuclein, growth rescue, BacTiter-Glo, 24 h; Potency, µM (doses to about 46.1 µM), without a hit: at the highest dose growth rescue (activation), most hits filed as activators; hit rate 0.14% among 370,000; also: % of control where 0% means no effect; nearly all actives have a fitted effect of over 65% in size
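Screening used galactose-induced yeast with toxic alpha-synuclein levels, exposed to compound for 24 hr at 30 deg C. Cell growth, read with BacTiter-Glo luminescence, gave the measured signal.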
TDP-43 yeast inh: rescues yeast growth from TDP-43 toxicity; TDP-43 expressing yeast growth rescue, BacTiter-Glo, 24 h; hit rate 1.8% among 410,000; Potency, µM (top dose mostly 46.1 µM), without a hit: at the highest dose growth rescue (activation), hits mostly activators; also: % of control where 0% means no effect; nearly all actives have a fitted effect of over 50% in size
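Yeast expressing TDP-43 (pregrown in raffinose, seeded at OD600=0.02 in galactose medium) exposed to compounds 24 hr at 30 deg C. Growth read by BacTiter-Glo luminescence; rescue of toxicity appears as increased signal.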
FUS suppressor: rescues growth of FUS-expressing yeast. hit rate 0.24% among 390,000. Potency, µM (highest dose often 76.6 µM), most hits filed as activators. AID 1347120. S. cerevisiae FUS-expressing, growth rescue, OD600, 24 h;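 also: plate controls were DMSO vehicle for no effect and reference control for full effect; nearly all actives have a fitted effect of over 55% in size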
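Cultures pregrown in 2.5% raffinose medium are shifted to minimal medium containing 2% galactose to express toxic FUS. Compounds are tested at several concentrations. After 24hr at 30C, growth is quantified at 600 nm absorbance.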
Abeta rescue: A-beta toxicity reversal in yeast; yeast expressing A-beta42, growth rescue, OD600, 48 h; response scale: 0% DMSO, 100% iron-clioquinol control; Potency, µM (top dose mostly 46.1 µM), usual class: activators; hit rate 0.063% among 410,000; also: nearly all actives have a fitted effect of over 55% in size
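Yeast A-beta toxicity model in growth medium with pinned compounds, 48 h at 30 C; growth read as absorbance at 600 nm. Normalized to FeCl3/clioquinol equimolar mix (positive) and DMSO (negative).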
Starred values were filed as active, the others as inactive; i = inactive; ? = inconclusive; . = no result given; [ ] = another dose, or the depositor's remark. Most compounds without a hit are left out; they make up all but 2.1% or so of the library. Calls follow the shape of the dose curve; as a rule, active = well fitted curve in the direction sought with a large enough effect; inconclusive = small, poorly fitted or top-dose-only effect, or another doubt; inactive = no such curve, though single readings can be large; an effect the other way counts as inactive or inconclusive. Potency is read from the fitted curve at half-maximal effect.

SMILES | aSyn yeast inh | TDP-43 yeast inh | FUS suppressor | Abeta rescue
O=C1Cc2ccccc2N1c1ccccc1 | 5% | ? | i | i
Cc1cc(SCC(=O)c2ccc(O)c(O)c2)nc2ccccc12 | ? | 22µM* | i | i
O=C(NCc1ccccc1)c1cc2ccc3cccnc3c2[nH]1 | . | 0% | i | i
COc1ccc(CNC(=O)CCSCc2cccc(F)c2)cc1 | 15% | 10µM* | i | i
Cc1ccc(Cn2cc(CN3[C@@H](CC(C)C)COc4cc(Br)ccc4S3(=O)=O)nn2)cc1 | . | . | i | .
COc1coc(C(O)CN)cc1=O (stereo unspecified) | 1% | 0%[0.397 µM] | i | i
N[C@H](C(=O)O)[C@H](Cc1ccccc1)C(=O)O | 4% | . | . | .
CCCCCSc1nc2sc3c(c2c(=O)n1-c1ccccc1)CCN(C(C)=O)C3 | . | ? | i | i
N#Cc1ccccc1CN1C(=O)c2ccccc2Sc2ccc(C(=O)OCc3ccco3)cc21 | 2% | 4% | ? | i
Cc1ccc(-c2cnc(-c3ccncc3)o2)cc1 | 5% | 16µM* | i | i
CN1CCN(S(=O)(=O)c2ccc3ccccc3c2)CC1 | 4% | 19% | i | i
CCCCNC(=O)NCC1CCN(Cc2ccc(OC)cc2)CC1 | . | . | i | .
O=C(COC(=O)c1ccccc1O)NCC1COc2ccccc2O1 (stereo unspecified) | 11% | 16% | . | i
Cc1ccc(OCC(=O)N2CCN(c3nnc(-c4ccc(C)cc4)c4ccccc34)CC2)cc1 | 4% | ? | ? | i
C#CCOCCOCCOCCNc1nc(N2CCN(C(=O)CCCCCCCCCCNC(=O)[C@@H](CCSC)n3cc(CCO)nn3)CC2)nc(N2CCN(C(=O)CCCCCCCCCCNC(=O)[C@H](CO)n3cc(CCCCCN)nn3)CC2)n1 | -37% | 9% | ? | i
Cc1ccc(-c2nc3sc(CCNC(=O)c4ccco4)c(C)n3n2)cc1 | . | 20µM* | i | i
Cc1[nH]n(-c2ccccc2)c(=O)c1C1(C(F)(F)F)C(=O)N(c2ccccc2)C2=C1C(=O)CC(C)(C)C2 (stereo unspecified) | 6% | -3% | 32µM* | i
Cc1ccc(OCc2occc2C(=O)O)cc1 | 5% | 14µM* | i | i
Cc1nc2c(-c3ccc(F)cc3)c(C)nn2c(C)c1CCC(=O)NCc1cccc(Cl)c1 | . | 7% | i | i
COc1cc(-c2cnc3c(NC=O)cc(-c4cccc(C(F)(F)F)c4)cn23)cc(OC)c1OC | 11% | 0% | ? | i
Fc1ccc(Nc2nc3ccccc3n3cnnc23)c(F)c1 | . | 8.9µM* | i | i
O=C(O)c1ccc(N2N=C(c3ccccc3)CC2c2ccccc2)cc1 (stereo unspecified) | 0% | 13µM* | i | i
Cc1cc(C(=O)CCl)c(C)n1CCc1ccccc1 | -11% | 10µM* | i | i
O=C(Nc1cccc(NC(=O)c2ccccc2)n1)c1ccccc1 | -11% | 11µM* | i | i
Cc1ccccc1C(=O)c1c[nH]c(C(=O)N2CCN(c3ccccc3F)CC2)c1 | 10% | 25µM* | i | i
SMILES | aSyn yeast inh | TDP-43 yeast inh | FUS suppressor | Abeta rescue
C=C1C[C@@]23CC[C@H]4[C@@](C)(CCC[C@@]4(C)C(=O)O)[C@@H]2CC[C@]1(O)C3 | 0% | . | . | .
CCOc1ccc(-n2c(COc3ccc(C)cc3)nnc2SCC(=O)Nc2ccc(F)c(F)c2)cc1 | . | . | i | .
COCCn1c(=NC(=O)CSC(C)=O)sc2cc(OC)ccc21 | 5% | ? | i | ?
O=S(=O)(NCC(c1cccs1)S(=O)(=O)c1ccccc1)c1ccc(F)c(C(F)(F)F)c1 (stereo unspecified) | . | ? | i | i
O=C(CSc1cccc[n+]1[O-])CSc1cccc[n+]1[O-] | ? | 3.5µM* | i | ?
CCN(CC)c1ccc2c(c1)oc(=O)c1c(Cl)cc(=O)oc12 | 13µM* | 21% | . | i
CNc1ccc(/C=C2\C=Cc3ccccc32)cc1I | 0% | . | . | .
Cc1cccc(-n2nnc(C(=O)NCc3ccccc3)c2N)c1 | -9% | 25% | i | i
CC(C)CC(=O)Nc1nnc(CCc2ccccc2)s1 | -1% | 18% | i | i
CSc1nc2ncc3c(n2n1)CC1c2ccccc2CCN1C3=O (stereo unspecified) | . | 16µM* | i | i
COc1ccccc1CNC(=O)CSc1nc(-c2ccccc2)cn1N | -9% | 18% | i | i
COC(=O)c1ccc(Cl)c(NS(=O)(=O)c2ccc3c(c2)OCCO3)c1 | 6% | 25µM* | i | i
COc1ccc(-c2csc(Nc3ncccc3C)n2)cc1 | -41% | 24% | i | i
COC(=O)c1cc(-c2cccc(C#N)c2)c(=O)n2c1CCC2 | . | . | i | .
CCOC(=O)Nc1ccc2c(c1)N(C(=O)CCN(C)C)c1ccccc1S2 | 13% | 20µM* | i | i
CCSc1ccccc1C(=O)n1nnc2ccccc21 | 7% | 9% | i | i
CCCCCCCCN1C(=O)[C@@H](CC(=O)NCCCN2CCCC2=O)C[C@@]2(C(=O)OC)C1=C[C@H](C(C)C)O[C@@H]2C1CC1 | . | . | 18µM* | .
CCOc1ccc(NC2=C(OC)C(=O)c3ccccc3C2=O)cc1 | -12% | 18µM* | i | i
CCOC(=O)CSc1c(-c2ccc(Cl)cc2)[nH]c2ccccc12 | -10% | -3% | i | i
COc1ccc(-c2csc(CCn3nc(C)cc3C)n2)cc1OC | 22% | 24% | i | i
CCOC(=O)c1ccc(N/C(=N\S(=O)(=O)c2ccccc2C)c2ccccc2)cc1 | 5% | 25µM* | i | i
COc1ccc(C(=O)NC2CCCc3ccccc32)cc1Br (stereo unspecified) | 3% | 14µM* | i | i
Cc1cccc(C)c1NC(=O)CSCc1cnn(-c2ccccc2)c1-n1cccc1 | . | 25µM* | i | i
Cc1cccc(CS(=O)(=O)c2ncc(Cl)c(C(=O)Nc3nnc(C(C)C)s3)n2)c1 | 19% | ? | i | i
O=C(NC(=S)Nc1cccc2cccnc12)c1cccs1 | 16µM* | 13% | i | i
SMILES | aSyn yeast inh | TDP-43 yeast inh | FUS suppressor | Abeta rescue
C#CCn1c(/C=C/c2ccc(Cl)cc2)nc2ccccc21 | . | 35µM* | i | i
O=C(COc1ccc(Cl)cc1Cl)NNC(=S)NC(=O)c1ccco1 | 10µM* | 18µM* | i | ?
COc1ccccc1Cc1c(-c2ccco2)nc2c3ccccc3ccn12 | 1% | 22µM* | i | i
O=[N+]([O-])c1ccc(O)c(NC(=S)Nc2ccccc2)c1 | -10% | 13µM* | i | i
Cc1ccc(-n2cc3c(-c4cccc(Br)c4)nnc(C)c3n2)cc1 | 0% | ? | ? | i
COC(=O)[C@@]12CCCCN1[C@H](c1ccc(-c3ccc4c(c3)OCO4)c(OC)c1)[C@@H]1C(=O)N(C)C(=O)[C@@H]12 | 15% | 13µM* | 11µM* | i
Cc1ccc(N(Cc2ccccc2)C(=O)c2cccc(S(=O)(=O)N3CC(C)OC(C)C3)c2)cc1 (stereo unspecified) | -20% | -31% | 28µM* | i
CC(=O)c1ccc2c(c1)CC1(C2)Cc2cc3c(cc2C1)C(=O)CC3 (stereo unspecified) | -10% | 16µM* | . | i
CC(C)C1C(=O)N(Cc2cn(CCC3OCCO3)nn2)CCS(=O)(=O)N1Cc1ccc(-c2ccc(Cl)cc2)cc1 (stereo unspecified) | ? | 35µM* | ? | i
O=C(Nc1ccc(F)c(Cl)c1)C1Cc2c(-c3cccc(F)c3)ccnc2O1 (stereo unspecified) | ? | 18µM* | i | i
CC[C@@H](C)C(NC(=O)OC(C)(C)C)c1cn([C@@H](Cc2cc3ccccc3[nH]2)C(=O)N2CCN(C(=O)OC(C)(C)C)CC2)nn1 (stereo partly specified) | 11% | -3% | 14µM* | i
CCOC(=O)c1ccc(N=Cc2nc(-c3ccccc3)oc2OC(C)=O)cc1 | 20% | 16µM* | i | i
Cc1ccccc1CNC(=O)CN1CCSc2ccccc21 | 1% | 13% | i | i
